# From PubChem BioAssay AID1851 (National Center for Advancing Translational Sciences (NCATS), 2009)
# Screen size: about 16,000 compounds; about 5,800 (36%) were called active. About 23% were inconclusive and are not listed. The list shows a part of the results. Values without a mark were called inactive. Calls come from the whole dose curve; as a rule, active = well fitted curve in the direction sought with a large enough effect; inconclusive = small, poorly fitted or top-dose-only effect, or effect the other way; inactive = no such curve, though single readings can be large or run the other way.
# Molecular target: Cytochrome P450 2C19 (Homo sapiens) (UniProt P33261)
# Sequence (P33261 whole entry, looked up): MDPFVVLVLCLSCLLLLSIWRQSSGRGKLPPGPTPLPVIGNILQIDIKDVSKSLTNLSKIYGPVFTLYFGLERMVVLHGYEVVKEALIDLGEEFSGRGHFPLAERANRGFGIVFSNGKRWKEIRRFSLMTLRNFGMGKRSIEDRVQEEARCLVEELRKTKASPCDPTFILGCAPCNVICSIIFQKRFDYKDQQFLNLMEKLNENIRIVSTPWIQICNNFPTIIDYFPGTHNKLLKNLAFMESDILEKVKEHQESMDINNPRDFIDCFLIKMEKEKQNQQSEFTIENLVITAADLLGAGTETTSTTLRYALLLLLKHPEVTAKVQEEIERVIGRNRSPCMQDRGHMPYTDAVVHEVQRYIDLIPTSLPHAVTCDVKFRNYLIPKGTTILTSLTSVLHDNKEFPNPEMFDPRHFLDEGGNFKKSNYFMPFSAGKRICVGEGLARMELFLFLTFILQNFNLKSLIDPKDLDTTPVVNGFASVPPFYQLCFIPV
# Test: Cytochrome panel assay with activity outcomes
# Conditions: recombinant CYP, pro-luciferin dealkylation, luminescence, p450-cyp2c19; series mostly up to 57.1 µM
# % is set by controls: 0 for no effect and ±100 for the full control effect.
SMILES,AC50,"activity, negative = inhibition"
Cc1snc(SCC(=O)N/N=C(\N)COc2cccc(C(F)(F)F)c2)c1C#N,4.47 µM (active),–
COc1ccc2c3c([nH]c2c1)[C@@H]1C[C@@H]2[C@@H](C[C@H](O)[C@H](OC)[C@H]2C(=O)O)CN1CC3,inactive,–
CCN(CC)CCNC(=O)c1cc(S(C)(=O)=O)ccc1OC,inactive,–
CCOC(=O)CN1C(=O)Nc2ccc(Br)cc2C1c1ccccc1 (stereo not drawn),3.98 µM (active),–
CCc1ccccc1NC(=O)C1C(c2ccccc2)C1(Cl)Cl (stereo not drawn),1.78 µM (active),–
COc1ccc2c(OC)c3ccoc3nc2c1OC,inactive,–
Cc1ccc(NC(=S)NC(=O)c2c(-c3ccccc3Cl)noc2C)cc1,2 µM (active),–
C=CC[C@@H]1C=C[C@H](O/N=C(\C)CCN2CCc3nc(CC)c(CC)cc3C2)[C@H](CO)O1,–,-14% [at 11.4 µM]
CCN1C(=O)[C@H]2[C@H]3[C@H](O)[C@H](O)C/C(=N/O[C@@H]4O[C@@H](COC(C)=O)[C@@H](OC(C)=O)[C@@H](OC(C)=O)[C@H]4OC(C)=O)[C@@H]3CC[C@@H]2C1=O,–,13.6% [at 11.4 µM]
CCOc1ccc(C(=O)CCC(=O)O)cc1,inactive,–
Cc1cccc(C)c1NC(=O)N1CCC(N2CCCCC2)CC1,inactive,–
Cc1cc2ccccc2n1CCNC(=O)C1CCCC1,1.26 µM (active),–
O=c1cc(N2CCOCC2)oc2c(-c3ccccc3)cccc12,inactive,–
C[N+](C)(C)CCC(=O)c1cccc2ccccc12,inactive,–
C/C(=C\C1CCCCC1)C(NC(=O)c1ccc(C(F)(F)F)cc1)c1ccc(-c2ccccc2)cc1 (stereo not drawn),inactive,–
COc1cc(NC(=S)Nc2ccc(S(=O)(=O)N3CCOCC3)cc2)cc(OC)c1OC,10 µM (active),–
CC(=O)OC[C@H]1O[C@@H](O/N=C(\C)CCC(=O)OC[C@@H]2O[C@H](C#Cc3ccccc3)C=C[C@@H]2Oc2ccc(C)cc2)[C@H](OC(C)=O)[C@@H](OC(C)=O)[C@H]1OC(C)=O,–,-18.3% [at 11.4 µM]
COCCNc1ncnc2ccc(-c3cccc(NS(C)(=O)=O)c3)cc12,inactive,–
CS(=O)(=O)N1CC(C(=O)NC2CC2)Oc2ccc(Cl)cc21 (stereo not drawn),7.08 µM (active),–
COc1ccc(-c2nnn(CC(=O)NCCc3c[nH]c4ccccc34)n2)cc1OC,8.91 µM (active),–
CSc1nc2ccccc2cc1/C=C(\C#N)c1ccccc1,11.2 µM (active),–
O=C(CSc1nc(-c2ccccc2)nc2ccccc12)Nc1nccs1,inactive,–
CCSc1nnc(-c2ccc(Cl)cc2)c2ccccc12,6.31 µM (active),–
Cc1c(NC(=O)NC(C)N2C(=O)C3C4C=CC(C4)C3C2=O)c(=O)n(-c2ccccc2)n1C (stereo not drawn),inactive,–
Cc1cccc(CNc2ccnc(-c3cccc(C#N)c3)n2)c1,2.51 µM (active),–

SMILES,AC50,"activity, negative = inhibition"
COc1ccc(C(=O)NC(=S)NCc2ccccc2)cc1,5.01 µM (active),–
c1csc(CNc2ncnc3ccc(-c4ccoc4)cc23)c1,6.31 µM (active),–
CN=C(NC#N)NCCSC[C@H]1N=CN=C1C,inactive,–
Cc1ccc(OCC(=O)Nn2cnc3ccccc32)cc1,20 µM (active),–
Cc1cc(C)c(S(=O)(=O)Nc2cccc(C(F)(F)F)c2)c(C)c1,3.16 µM (active),–
NS(=O)(=O)c1cc(C(=O)O)cc(N2CCCC2)c1Oc1ccccc1,inactive,–
COCCN1CN=C(Nc2nc3ccccc3o2)NC1,inactive,–
O=c1[nH]n(-c2cccc3cccnc23)c(=O)c2ccccc12,11.2 µM (active),–
COc1ccc(C(=O)O/N=C/c2ccc(S(=O)c3ccc(Cl)cc3)nc2)cc1 (stereo not drawn),14.1 µM (active),–
CN1CCCN(C)C1c1cc([N+](=O)[O-])ccc1O,–,-15% [at 11.4 µM]
O=C(O)C[C@@H](C(=O)O)C1c2ccccc2-c2ccccc21,–,26.9% [at 11.4 µM]
COc1cc(-c2nnc(SCC3(c4ccccc4)OCCO3)o2)cc(OC)c1OC,1.12 µM (active),–
COC(=O)c1c(-c2cc(OC)c(OC)c(OC)c2)c2ccnc(OCc3ncccn3)c2c(=O)n1Cc1ccnc(C)c1,inactive,–
CCN(CC)C(=O)C(=O)N/N=C/c1cccc(Br)c1,22.4 µM (active),–
CC(=O)NCCc1c[nH]c2ccc(O)cc12,inactive,–
COC(=O)N1CCC[C@@]2(CCN(C(=O)Nc3cccc(C#N)c3)C2)C1,inactive,–
CN(C)Cc1ccccc1-c1cc(NC2CC2)ncn1,inactive,–
CCc1nc(SCC(=O)N2CCCc3ccccc32)c2oc3ccccc3c2n1,3.98 µM (active),–
Cn1cccc1C(=O)N1CCC2(CC1)CN(C(c1ccccc1)c1ccccc1)C2,inactive,–
Cc1cnc(NC(=O)CCCc2nc3ccccc3s2)s1,7.94 µM (active),–
O=C(c1cccc(F)c1)N1CCC2(CCCN(Cc3nccs3)C2)CC1,inactive,–
Clc1ccccc1NN(Cc1ccccn1)c1ccccc1Cl,3.98 µM (active),–
CC1(C)C(=O)C(c2ccccc2)=C2CN3C(=O)N(CCc4ccccc4)C(=O)C3(Cc3ccccc3)C=C21 (stereo not drawn),inactive,–
NC(N)=NC(N)=Nc1cccc(Cl)c1,inactive,–
CCC(c1nnnn1CC1CCCO1)N(CCN1CCOCC1)Cc1cc2cc(C)ccc2[nH]c1=O (stereo not drawn),inactive,–

SMILES,AC50,"activity, negative = inhibition"
CCCc1nnc(NC(=O)CCC(=O)N2CCN(c3ccccn3)CC2)s1,inactive,–
Cc1cc(N)c2cc(NC(=O)Nc3ccc4nc(C)cc(N)c4c3)ccc2n1,–,-6.46% [at 11.4 µM]
Cc1ccccc1-c1cncnc1NC1CCNCC1,inactive,–
COC(=O)N1CCC2(CCN(Cc3cc(C(F)(F)F)cc(C(F)(F)F)c3)CC2)CC1,inactive,–
COc1ccc(C(=O)N2CC3(CC(c4cccc([N+](=O)[O-])c4)=NO3)C[C@H]2C(=O)NCC(N)=O)cc1 (stereo partly drawn),inactive,–
Cn1cc(C(=O)OCC2CCN(CCNS(C)(=O)=O)CC2)c2ccccc21,inactive,–
Clc1ccc([C@H](Cn2ccnc2)OCc2csc3c(Cl)cccc23)c(Cl)c1,0.251 µM (active),–
Cc1nn(C(C)C(=O)N2CCc3ccccc32)c(C)c1[N+](=O)[O-] (stereo not drawn),11.2 µM (active),–
C=C[C@H](N)CCC(=O)O,inactive,–
O=C(/C=C\c1ccc(O)c(O)c1)O[C@@H](Cc1ccc(O)c(O)c1)C(=O)O,inactive,–
CSc1ccc(NC(=O)NCCN2CCc3ccccc3C2)cc1,15.8 µM (active),–
N#CC1=C(SCC(N)=O)NC2=C(C(=O)c3ccccc32)C1c1ccc(Cl)cc1 (stereo not drawn),3.98 µM (active),–
COc1ccc(NC(=O)C23CC4CC(C2)CC(n2cnc(Br)n2)(C4)C3)c(C)c1,inactive,–
CN(Cc1ccco1)c1ncncc1-c1cccc(C#N)c1,20 µM (active),–
COc1ccc(CNc2nc3ccccc3n2Cc2ccccc2)cc1OC,7.94 µM (active),–
COc1cc2ccc(=O)oc2cc1O,inactive,–
CCCC(=O)Nc1nnc(SCC(=O)NCc2cccs2)s1,14.1 µM (active),–
CCOC(=O)n1ccn(C)c1=S,inactive,–
Cc1nn(C(C)C(=O)Nc2sc3c(c2C#N)CCCC3)c(C)c1[N+](=O)[O-] (stereo not drawn),10 µM (active),–
O=C(CCCC(=O)OCC(=O)c1ccc(Cl)cc1Cl)Nc1cc(C(F)(F)F)ccc1Cl,8.91 µM (active),–
COC(=O)N1CCC2(CCCN(c3ccccn3)C2)CC1,3.16 µM (active),–
CC(C)(C)[Si](C)(C)c1c2c(nc3ccc(OCc4ccccc4)cc13)-c1cccc(=O)n1C2,inactive,–
COCCNc1nc(-c2ccc(C(=O)N(C)C)cc2)nc2ccccc12,inactive,–
Cc1cccc(C)c1NC(=O)C(c1ccc(Cl)cc1Cl)N1CCCCC1 (stereo not drawn),15.8 µM (active),–
Cc1ccc(NC(=O)NNS(=O)(=O)c2ccc(Br)cc2)cc1,inactive,–

SMILES,AC50,"activity, negative = inhibition"
CN(C)c1ncc2ncc(=O)n(CCC#N)c2n1,inactive,–
COc1cccc(Cn2c(=O)cnc3cnc(N4CCN(C)CC4)nc32)c1,inactive,–
COC(=O)C/C=C1\c2ccccc2[C@H](OC)[C@H]1C,–,23.9% [at 11.4 µM]
COc1cccc(-c2ccc3ncnc(N(C)C)c3c2)c1,3.16 µM (active),–
c1ccc2nc(-c3ccncc3)ccc2c1,3.55 µM (active),–
CCOC(=O)C(=CNc1ncccc1C)C(=O)OCC,0.891 µM (active),–
CCC[C@H]1C(=O)N2C(N(C)C)=Nc3ccc(C)cc3N2C1=O,–,-39.6% [at 25.6 µM]
c1ccc(Cn2c(CN3CCCC3)nc3ccccc32)cc1,3.55 µM (active),–
N#Cc1cccc(NC(=O)N2CCC3(CC2)CCN(C(=O)c2csnn2)CC3)c1,inactive,–
CN(C)c1ccc(-c2ccc3ncnc(NCc4ccccc4)c3c2)cc1,7.94 µM (active),–
CN(C)Cc1cc(C(C)(C)C)ccc1-c1ccc(C(C)(C)C)cc1CN(C)C,–,39.4% [at 11.4 µM]
O=S(=O)(c1ccc(F)cc1)n1ccc(-c2cnc(-c3ccccc3)s2)n1,8.91 µM (active),–
COc1ccc(CCNc2nc(-c3cccnc3)cs2)cc1OC,1.41 µM (active),–
Cc1cc(C2CCCCC2)n(O)c(=O)c1,inactive,–
Cc1cc(NC(=O)CSc2nc3ccccc3c(=O)n2CCCC(=O)NCc2ccco2)n[nH]1,2.24 µM (active),–
CCOC(=O)c1[nH]c2cc3c(cc2c1NC(=O)CN1CCC2(CC1)OCCO2)OCO3,inactive,–
C=CCOc1c(Br)cc(CNc2ccc(NC(=O)C(C)C)c(OC)c2)cc1OC,3.55 µM (active),–
O=C1CN=C(Nc2ccc(Cl)cc2)N1c1ccccc1,11.2 µM (active),–
CCCn1cnc2c1c(=O)n(CCCCC(C)=O)c(=O)n2C,inactive,–
O=c1nc(N2CCOCC2)ccn1-c1nc(-c2ccccc2)oc1-c1ccccc1,inactive,–
CCOc1ccccc1NC(=O)CN1CCC(NC(=O)c2ccccc2)CC1,1 µM (active),–
Cn1ccc2cc3c(cc21)CCN3C(=O)Nc1cccnc1,inactive,–
O=C(c1cccc(F)c1)N1CCC2(CC1)CCN(c1ccccc1)CC2,inactive,–
